Screening results (PubChem BioAssay)
RPL19A TOR yeast – alters RPL19A-GFP fluorescence in TOR pathway yeast screen | percent response vs DMSO, % at 10 µM | 330,000 tested, 0.3% active | S. cerevisiae RPL19A-GFP strain, flow cytometry, 3 h; hits give low values;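 active means percent response vs DMSO below 50%; inconclusive means fewer than 70 events counted for the yeast strain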;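 further: median channel GFP fluorescence of the barcoded RPL19A-GFP strain; ratio of sample median GFP to plate DMSO average so 100% = DMSO; lower means less RPL19A-GFP as with rapamycin TOR inhibition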
LAP4 TOR yeast – yeast TOR pathway LAP4-GFP modulation; S. cerevisiae LAP4-GFP multiplex, flow cytometry GFP, 3 h; median GFP as percent of DMSO wells; GFP response vs DMSO, % at 10 µM; 320,000 tested, 0.34% active;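 active means GFP response vs DMSO above a set limit, about the screen mean plus 3 SD, cut at about 150% in these data; inconclusive means under 70 cell events counted for the yeast strain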
CIT2-GFP yeast – modulators of TOR pathway CIT2-GFP in S. cerevisiae; S. cerevisiae CIT2-GFP strain, flow cytometry, 3 h; 100 means same as DMSO wells; GFP response vs DMSO, % at 10 µM; 320,000 tested, 0.065% active; AID 2029;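 active means GFP response relative to DMSO above a set limit, near the screen mean plus 3 SD, cut at about 150% in these data; inconclusive means Fewer than 70 cells measured for a yeast strain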;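 further: ratio of well median GFP fluorescence to mean of DMSO wells on the plate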
MEP2 TOR yeast – modulators of TOR pathway MEP2-GFP in S. cerevisiae; GFP response vs DMSO, % at 10 µM; 330,000 tested, 0.51% active; S. cerevisiae MEP2-GFP strain, flow cytometry GFP, 3 h; 100% = DMSO control level;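 active means GFP response versus DMSO above a set limit, roughly screen mean plus 3 SD, cut at about 180% in these data; inconclusive means fewer than 70 cells counted for a yeast strain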;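 further: median GFP fluorescence of the barcode-gated MEP2-GFP cells per well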
AGP1 TOR yeast – modulators of TOR pathway AGP1-GFP in S. cerevisiae; GFP response vs DMSO, % at 10 µM; S. cerevisiae AGP1-GFP multiplex flow cytometry, 3 h; GFP as percent of DMSO wells; 320,000 tested, 0.02% active;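 active means GFP response relative to DMSO above a set limit, near screen average plus 3 SD, cut at about 150% in these data; inconclusive means fewer than 70 cells counted for the yeast strain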;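 further: median GFP channel fluorescence of the gated AGP1 strain per well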
Numbers without * were called inactive; ? = inconclusive; . = no result shown; [ ] = another dose, or the depositor's remark. Compounds with a hit are over-represented: about 0.93% of the library has one in this group of screens.

SMILES	RPL19A TOR yeast	LAP4 TOR yeast	CIT2-GFP yeast	MEP2 TOR yeast	AGP1 TOR yeast
CCc1ccccc1NC(=O)C(C#N)Cc1cccnc1 (stereo unspecified)	60.6	93.0	?	208.7*[may fluoresce violet]	?
Cc1ccc(C(=O)Nc2ccc(F)cc2)cc1NC1=NC2CS(=O)(=O)CC2S1 (stereo unspecified)	100.0	104.4	101.4	117.4	104.4
O=C(Nc1ccc2oc(-c3cccnc3)nc2c1)c1ccc(Br)o1	100.5	102.6	99.3	100.7	97.2
CCc1ccc(C(=O)Cn2ncc(Cl)c(Cl)c2=O)cc1	52.8	82.9	?	196.1*[may fluoresce violet]	.
CCOC(=O)C1CCN(Cc2ccc(F)cc2F)CC1	99.9	99.5	94.4	99.8	93.8
O=C(CNC(=O)c1ccccc1)NCCCSc1ccccc1	103.2	93.9	109.2	106.5	103.3
Cc1ccc(OCc2nc3c4c(ncn3n2)-c2ccccc2CC42CCCC2)cc1	?	89.5	81.7	85.4	85.7
Cc1ccc(Cn2ccc(=O)c(OCc3ccccc3)c2C)cc1	96.6	91.7	?	234.3*[may fluoresce violet]	104.0
Cc1ccc(NC(=O)C2C3C=CC4(O3)C2C(=O)N(CCN2CCOCC2)C4C(=O)NC2CCCCC2)cc1C (stereo unspecified)	104.6	98.2	98.7	100.3	106.5
Cc1ccc(C(=O)OCC(=O)Nc2ccc3c(c2)OCO3)o1	65.4	105.0	?	490.6*[may fluoresce violet]	21.1
COc1ccc(-c2cc(C(=O)Nc3ccccc3)on2)cc1	92.2	98.7	89.2	86.8	89.8
CCc1cccc(C)c1NC(=O)CC1Oc2ccc(C)cc2NC1=O (stereo unspecified)	110.1	134.5	153.3*	202.8*	98.9
Cc1ccc(C)c(Cn2c3ccccc3c3cnn(CC(=O)NCc4ccccn4)c(=O)c32)c1	104.5	104.6	108.6	115.6	102.7
Cc1ccc(CC2CC(=O)N(Cc3ccco3)C2=O)cc1 (stereo unspecified)	95.7	191.3*	64.9	92.4	92.8
OC(COc1ccccc1CNCc1cccnc1)CN1CCc2ccccc2C1 (stereo unspecified)	52.8	88.8	?	587.5*[may fluoresce violet]	17.8
O=C(COC(=O)c1ccc(Br)o1)NCc1cccs1	94.7	97.3	92.8	99.4	93.3
COc1ccc(CCn2c(=N)c(C(=O)NC3CCCC3)cc3c(=O)n4ccccc4nc32)cc1	98.6	97.1	96.0	99.2	97.5
Cc1ccc(-n2nc3c(c2NC(=O)C2CC2)CS(=O)(=O)C3)cc1	96.1	97.9	93.7	94.6	96.2
COc1ccc(C2=CC3=C(Br)C(=O)C(C)(OC(=O)C4CCCC4)C(=O)C3=CO2)cc1 (stereo unspecified)	38.6*[may fluoresce violet]	128.5	?	137.5	10.6
CCOc1ccc(NC(=O)c2ccc3nccnc3c2)cc1	97.8	107.5	103.9	104.2	101.1
COC(=O)c1cc(S(=O)(=O)Nc2nn(C)c3ccccc23)oc1C	88.9	155.5*	109.3	115.4	130.3
COc1cccc(NC(=O)C(C#N)Cc2ccncc2)c1 (stereo unspecified)	103.8	97.8	99.8	94.0	113.7
CCOc1cc(CNCc2ccccc2)ccc1OCC(=O)NC1CCCCC1	107.0	65.6	106.1	94.7	88.8
CCOC(=O)c1ccc(NC(=O)Nc2ncccc2C)cc1	110.7	99.4	81.3	100.8	93.5
COc1ccc(S(=O)(=O)N(CC(=O)N2CCOCC2)c2ccc(F)cc2)cc1OC	?	80.1	?	220.9*[may fluoresce red and violet]	?
SMILES	RPL19A TOR yeast	LAP4 TOR yeast	CIT2-GFP yeast	MEP2 TOR yeast	AGP1 TOR yeast
O=C(Nc1nnc(-c2ccc3c(c2)CCCC3)o1)c1c(F)cccc1F	89.9	95.6	87.9	83.2	95.7
CC[n+]1c(/C=C/C=C/N(C(C)=O)c2ccccc2)sc2ccccc21	105.2	272.7*	395.3*	514.2*	147.7
Cc1ccc(CNC(=O)c2cc3c(=O)n4ccccc4nc3n(CC3CCCO3)c2=N)cc1 (stereo unspecified)	61.1	95.2	?	220.8*[may fluoresce violet]	19.2
N=c1n(CCN2CCCCC2)c2ccccc2n1CC(=O)c1ccc(Cl)c(Cl)c1	92.2	168.4*	86.8	128.3	89.6
N#C/C(=C\c1c(Oc2ccc(Cl)cc2)nc2ccccn2c1=O)C(=O)NC1CCS(=O)(=O)C1 (stereo unspecified)	68.5	88.3	?	176.5*[may fluoresce violet]	15.5
CCc1cccc(NC(=O)CN(C)S(=O)(=O)c2cccs2)c1	97.9	102.9	98.1	99.3	100.6
Cc1cc(NC(=O)CCC(=O)N(CC(=O)NCC2CCCO2)c2ccc(F)c(Cl)c2)no1 (stereo unspecified)	54.3	70.7	?	389.6*[may fluoresce violet]	12.6
COc1cc(Oc2ccccc2)nc(N)n1	99.1	96.9	103.2	93.5	102.4
COc1ccc(CCn2c(=N)c(C(=O)NC3CCCC3)cc3c(=O)n4ccccc4nc32)cc1OC	98.5	94.0	95.4	110.9	96.9
COc1cccc(OC)c1OCCNCCO	100.2	136.9	96.2	93.2	87.3
Cc1ccc(Cn2cccc(NC(=O)c3ccco3)c2=O)cc1	94.7	107.1	94.4	95.7	95.5
Cc1cc(=O)oc2c3c(cc(OCC(=O)Nc4ccc(CCO)cc4)c12)OC(C)(C)CC3	40.7*[may fluoresce violet]	90.4	?	209.4*[may fluoresce violet]	?
c1ccc(Cc2nn3c(Cn4nnc5ccccc54)nnc3s2)cc1	100.8	102.4	102.7	107.4	107.2
CC1CN(C(=O)COC(=O)c2ccc(O)cc2)CC(C)O1 (stereo unspecified)	22.7*[may fluoresce violet]	63.1	?	?	?
CCCC1=C(C(=O)OCC)C(c2ccncc2)n2ncnc2N1 (stereo unspecified)	11.0*[may fluoresce violet]	80.4	?	194.0*[may fluoresce violet]	?
CCN=C1S/C(=C/c2ccc(-c3ccc(Cl)cc3C(=O)O)o2)C(=O)N1CC	105.9	88.9	103.0	102.4	96.7
COCCCNC(=O)CC(NS(=O)(=O)c1ccc(C)cc1)c1ccco1 (stereo unspecified)	.	92.1	?	238.3*[may fluoresce violet]	29.8
O=C(Nc1cccnc1)c1ccc(F)c(S(=O)(=O)N2CCOCC2)c1	28.2*[may fluoresce violet]	?	?	?	?
CC1CC(C)CN(C(=O)CSc2nnc(-c3ccc(Cl)s3)o2)C1 (stereo unspecified)	100.8	108.7	93.3	105.7	94.2
O=C(CSc1nnnn1-c1ccccc1)Nc1ccc(Cl)cc1	106.5	115.5	108.5	108.1	104.7
O=C(Nc1c2c(nn1-c1ccc([N+](=O)[O-])cc1)CS(=O)(=O)C2)C1CC1	40.1*[may fluoresce violet]	83.3	?	126.7	17.4
COc1ccc(C(=O)NC(=S)NNC(=O)c2cccc(C)c2)cc1	107.1	110.6	97.0	98.1	96.3
CC(=O)c1ccc2noc(-c3cccc(F)c3)c2c1	58.5	68.3	?	192.8*[may fluoresce violet]	18.7
CCn1c(=N)n(CC(=O)c2ccc(Cl)c(Cl)c2)c2ccccc21	101.2	102.4	97.5	118.0	94.5
